Data as given in PubChem BioAssay.
Potency and affinity values are given separately. Active and inactive are the calls of the source.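 Rule for the calls: active = dose-response curve with midpoint inside the tested range, moderate steepness, significant amplitude and little compound fluorescence or bead-attachment interference; inactive = the rest.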

The compounds below were run against GTPase HRas (Homo sapiens) (UniProt P01112) (assay: activated Ras mutant GTP binding inhibitors, dose response, biochemical, multiplex bead flow cytometry (AID 1341;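 note: GST-tagged constitutively activated Ras mutant immobilized on beads and multiplexed with other GTPases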)). Settings: bead-based flow cytometry, Bodipy-FL-GTP binding; series mostly up to 100 µM.

outcome, inactive:
COc1cc2c(cc1OC)-c1cc(NC3CCCCCC3)nc(=O)n1CC2
O=C1c2ccccc2-c2onc3ccc(Oc4ccccc4)c1c23
CCN(CC)c1ccc2c(c1)oc(=O)c1c(Cl)cc(=O)oc12
CCOc1nnc(C)c2c(C)n(-c3cccc(OC)c3)nc12
Cc1nnc(N2CCOCC2)c2nn(-c3ccccc3)c(C)c12
O=C(C#Cc1ccccc1)c1cccc([N+](=O)[O-])c1
COC(=O)c1ccc2nc(Nc3nc4c(F)cc(F)cc4s3)sc2c1
COc1ccc(/C=C/C(=O)c2cc(Br)ccc(=O)c2O)cc1
O=C(NNC(=S)NCc1ccc(Cl)cc1)c1ccc(Br)o1
O=C(O)c1ccccc1OCCOc1ccccc1
CN1C(=O)N(C)c2ccc(C=O)c3cccc1c23
CCN1/C(=C/C=C/C=C/c2sc3ccccc3[n+]2CC)Sc2ccccc21
O=C(C#Cc1cccc([N+](=O)[O-])c1)c1ccccc1
O=C(O)c1cn(CCOc2ccccc2)c2ccccc12
CCOc1cccc(-c2nn3c(-c4ccco4)nnc3s2)c1
COC(=O)n1c(=S)oc2cc(Cl)ccc21
O=C(/C=C/c1ccc(Cl)c([N+](=O)[O-])c1)c1cccnc1
COCCN1C(=O)/C(=C/c2ccc(N3CCCC3)cc2C)SC1=S
N=c1c(C(=O)NCc2ccco2)cc2c(=O)n3ccccc3nc2n1CCc1ccccc1
O=C(OCC1O[C@@H](OC(=O)c2cc(O)c(O)c(O)c2)[C@@H](OC(=O)c2cc(O)c(O)c(O)c2)[C@@H](OC(=O)c2cc(O)c(O)c(O)c2)[C@@H]1OC(=O)c1cc(O)c(O)c(O)c1)c1cc(O)c(O)c(O)c1 (some centres undefined)
COc1cccc2sc(Nc3nc(-c4ccccn4)cs3)nc12
COc1ccc(-c2csc(NC(=S)NC(=O)c3cccs3)n2)cc1OC
Oc1ccc2ccccc2c1/C=N/Nc1nnc(-c2ncc[nH]2)c2ccccc12
COc1ccc(NC(=O)CSc2ccc3nnc(-c4cccnc4)n3n2)c(OC)c1
O=C(c1nnsc1S(=O)(=O)c1ccc(Cl)cc1)N1CCOCC1
CN(C)c1ccc(/C=C/C(=O)c2cccc(Br)c2)cc1
CN(c1ccccc1)c1ccc(/C=c2\s/c(=C(/C#N)C(=O)C(C)(C)C)n(Cc3ccco3)c2=O)cc1
CS(=O)(=O)N1N=C(c2ccccc2)CC1c1ccc2c(c1)OCO2 (centres undefined)
COc1ccc(-c2nnc(SCC(=O)c3cccs3)o2)cc1
COc1ccc(CNc2ccccc2C(=O)O)cc1
CCOC(=O)c1c(NC(=O)/C=C/c2ccc3c(c2)OCO3)sc(C)c1CC
CCOC(=O)N1CCN(C(=O)CCc2ccc(S(=O)(=O)NCCc3ccccc3)cc2)CC1
CC(C)(C)c1ccc(C(=O)CC(Sc2ccc(Cl)cc2)C(=O)O)cc1 (centres undefined)
NC(=S)N=Nc1c(O)[nH]c2ccc(F)cc12
COc1cc(/C=N\NC(=O)c2sc(N)nc2C)cc(OC)c1OC
Cc1cc(C)c(C(=O)Cn2cnc3cc([N+](=O)[O-])ccc3c2=O)cc1C
O=C(COc1ncnc2cc([N+](=O)[O-])ccc12)NCCc1ccc(Cl)cc1
COC(=O)C1=NN(C(=O)c2cccc(Br)c2)C(O)(c2ccc(Cl)cc2)C1 (centres undefined)
CC(C)(C)C(=O)/C=c1\s/c(=C\c2ccc(-c3ccc([N+](=O)[O-])cc3)o2)c(=O)n1CC(=O)NC(N)=O
